Laboratory results reported in PubChem BioAssay (EPA / NIEHS).
Results filed as inconclusive are left out. Calls of active or inactive are those of the source. How the source made its calls, unless noted: active means hit-call score of the fitted dose curve at least 0.9, where 1 is the maximum; inconclusive means response in the unintended direction; inactive means score below 0.9.

Experiments:
[1] = Tanguay_ZF_120hpf_PE_legacy: (Legacy) Oregon State University Tanguay Lab 120 Hour Post-fertilization zebrafish Assay for Pericardial Edema (AID 2283640);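 on AC50: potency for increased incidence of pericardial edema versus DMSO baseline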
In short: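 Zebrafish larvae are exposed from early development to 120 hpf at 28C, with 0.64% DMSO final. Each surviving larva receives a yes/no pericardial edema call by brightfield imaging, analysed relative to the DMSO baseline.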

[2] = Tanguay_ZF_120hpf_BRAI_legacy: (Legacy) Oregon State University Tanguay Lab 120 Hour Post-fertilization zebrafish Assay for Brain Malformation (AID 2283641)
In short: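 Static exposure of staged wild-type embryos until 120 hpf, kept at 28C with light excluded and final DMSO of 0.64% (vol/vol). Presence or absence of brain malformation was noted under brightfield; mortality precluded scoring.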

[3] = Tanguay_ZF_120hpf_SOMI_legacy: (Legacy) Oregon State University Tanguay Lab 120 Hour Post-fertilization zebrafish Assay for Somite Malformation (AID 2283647)
In short: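 Somitogenesis defects are recorded as binary calls in whole larvae at 120 hpf after continuous static chemical exposure starting at 6 hpf in dechorionated 5D embryos. DMSO serves as negative control and baseline.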

[4] = Tanguay_ZF_120hpf_PFIN_legacy: (Legacy) Oregon State University Tanguay Lab 120 Hour Post-fertilization zebrafish Assay for Pectoral Fin Malformation (AID 2283648);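 further: each larva judged yes or no for fin defect by brightfield with dead larvae skipped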
In short: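 Binary pectoral fin malformation call at 120 hpf by brightfield microscopy; 5D wild-type zebrafish, chorion removed at 4 hpf, one embryo per well from 6 hpf, static exposure at 28C; DMSO (0.64% final) as baseline.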

[5] = Tanguay_ZF_120hpf_CFIN_legacy: (Legacy) Oregon State University Tanguay Lab 120 Hour Post-fertilization zebrafish Assay for Caudal Fin Malformation (AID 2283649)
In short: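 Single dechorionated 5D wild-type embryos are dosed at 6 hpf (final DMSO 0.64%) and held statically at 28C. Caudal fin malformation is recorded as present or absent at 120 hpf under brightfield, excluding dead embryos.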

[6] = Tanguay_ZF_120hpf_PIG_legacy: (Legacy) Oregon State University Tanguay Lab 120 Hour Post-fertilization zebrafish Assay for Pigmentation Malformation (AID 2283650);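 further: dechorionated Tropical 5D zebrafish embryos exposed singly from 6 to 120 hpf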
In short: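 Brightfield scoring of pigmentation malformation at 120 hpf, recorded as binary present/absent per larva. Exposure: dechorionated 5D wild-type embryos, one per well, static from 6 hpf at 28C, final DMSO 0.64% (vol/vol). Dead embryos not scored.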

[7] = Tanguay_ZF_120hpf_CIRC_legacy: (Legacy) Oregon State University Tanguay Lab 120 Hour Post-fertilization zebrafish Assay for Circulatory Malformation (AID 2283651)
In short: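 Static exposure, 6–120 hpf, 28C, sealed and dark; one dechorionated 5D embryo/well; DMSO 0.64% v/v final. Binary circulation endpoint by brightfield; dead embryos not scored.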

[8] = Tanguay_ZF_120hpf_TRUN_legacy: (Legacy) Oregon State University Tanguay Lab 120 Hour Post-fertilization zebrafish Assay for Truncated Body (AID 2283655)
In short: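 Single dechorionated zebrafish embryos received test chemical from 6 hpf in 0.64% DMSO, kept at 28C. At 120 hpf, brightfield inspection noted any truncated body.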

[9] = Tanguay_ZF_120hpf_NC_legacy: (Legacy) Oregon State University Tanguay Lab 120 Hour Post-fertilization zebrafish Assay for Notochord and Tail Malformation (AID 2283656)
In short: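 Binary notochord-distortion calls, made by brightfield inspection, form the read-out; activity is fitted in the positive direction against DMSO. Exposure ran statically from 6 to 120 hpf at 28C with 0.64% DMSO.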

[10] = Tanguay_ZF_120hpf_TR_legacy: (Legacy) Oregon State University Tanguay Lab 120 Hour Post-fertilization zebrafish Assay for Touch Response (AID 2283667)
In short: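 Binary touch-response call at 120 hpf, analysed as gain of signal versus DMSO baseline. Wild-type 5D larvae, static exposure at 28C, 0.64% DMSO final; 5uM trimethyltin chloride as positive control.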

[11] = CCTE_Padilla_ZF_144hpf_TERATOSCORE: (Legacy) CCTE's 144 Hour Post-fertilization zebrafish Assay Teratoscore, Padilla Lab (AID 2283679; active means hit-call score of the fitted dose curve at least 0.9, where 1 is the maximum; inactive means score below 0.9;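 on AC50: zebrafish embryos with chorions exposed by immersion from 6-8 hpf to 5 dpf with daily renewal; teratogenicity score from eye scoring of death hatching and malformations at 144 hpf; higher score means more developmental defects relative to DMSO baseline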)
In short: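 Larvae scored by eye at 144 hpf for death, hatching and malformations after a day in clean Hanks'. Before that, daily-renewed exposure at 80 uM (0.4% DMSO, 26C) from roughly 6-8 hpf through 5 dpf, 4 embryos per chemical.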

[12] = STM_H9_OrnithineISnorm_perc: Stemina devTOX quickPredict H9 human embryonic stem cell (hESC)-based Assay for Ornithine (ORN) Metabolite Biomarker, Normalized (AID 2283712; active means hit-call score of the fitted dose curve at least 0.9, where 1 is the maximum; inactive means score below 0.9;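 further: ornithine released into spent medium during last day measured by mass spectrometry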)
In short: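 UPLC-HRMS readout: endogenous ornithine EIC area / 13C-ORN internal standard, then % of 0.1% DMSO median. H9 hESCs (pluripotent), 72h exposure, re-dosed with fresh media q24h; last 24-h spent media, deproteinized in 40% acetonitrile.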

[13] = Tanguay_ZF_120hpf_SWIM_legacy: (Legacy) Oregon State University Tanguay Lab 120 Hour Post-fertilization zebrafish Assay for Swim Bladder Malformation (AID 2283654);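 further: swim bladder malformation in each larva scored yes or no under brightfield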
In short: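 Tropical 5D embryos dechorionated at 4 hpf; 1 embryo/well from 6 hpf; static, sealed, dark exposure at 28C until 120 hpf; final DMSO 0.64%; 5uM trimethyltin chloride positive control; swim bladder defect recorded yes/no; dead embryos not scored.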

[14] = system: Thyroperoxidase (TPO), gene 54314; assay: CCTE_Simmons_AUR_rTPO: CCTE's Amplex UltraRed Assay for Thyroperoxidase (TPO) Inhibition, Simmons Lab (AID 2283662);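 on AC50: potency for loss of signal meaning inhibition of peroxidase activity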
In short: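 Rat thyroid microsomal TPO + 25 uM AUR in 200 mM K phosphate; cpd 5 nM–87.5 uM [final], 8 conc, 0.5% DMSO; 300 uM H2O2 starts rxn; 37C dark 30 min; endpoint FI 544/590 nm; n=3.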

[15] = CCTE_Simmons_CellTiterGLO_HEK293T: Viability Assessment in CCTE's Assays for Thyroperoxidase (TPO) Inhibition, Simmons Lab (AID 2283665);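 on AC50: cells exposed to compound for 24 h before readout; actives reduce ATP signal below DMSO vehicle meaning cytotoxicity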
In short: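 Luminescent ATP readout (CellTiter-Glo, 20 min at room temperature) after 24 hr exposure of HEK293T cells to 5 nM–87.5 uM final compound; signal loss relative to DMSO vehicle indicated cytotoxicity; dichlone titrated as positive control.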

Measured: AC50

CCCCC(CC)C(=O)OCCOCCOCCOC(=O)C(CC)CCCC (stereo not drawn)
active: [11] 4.5 µM
inactive: [1] | [2] | [3] | [4] | [5] | [6] | [7] | [8] | [9] | [10]

O=C(O)c1ccc2c(c1)nc(C(=O)NC1CCN(C3CC3)CC1)n2Cc1cc(-c2ccc(Cl)s2)on1
inactive: [1] | [2] | [3] | [4] | [5] | [6] | [8] | [9] | [10]

CC(C)c1nnc2ccc(-c3ocnc3-c3cc(F)ccc3F)cn12
active: [11] 61.9 µM
inactive: [1] | [2] | [3] | [4] | [5] | [6] | [8] | [9] | [10]

CC[C@H](C)C(=O)O[C@H]1C[C@H](O)C=C2C=C[C@H](C)[C@H](CC[C@@H](O)C[C@@H](O)CC(=O)O)[C@H]21
inactive: [1] | [2] | [3] | [4] | [5] | [8] | [9] | [10] | [11] | [12]

NNC(=O)c1ccncc1
inactive: [1] | [2] | [3] | [4] | [5] | [6] | [13] | [8] | [9] | [15] | [10]
active: [14] 1.92 µM

CCN(CC)C(=S)SSC(=S)N(CC)CC
inactive: [2] | [4] | [5] | [6]
active: [1] 1.22 µM | [3] 0.619 µM | [7] 5.12 µM | [13] 1.1 µM | [8] 0.904 µM | [9] 0.112 µM | [10] 2.17 µM | [11] 0.183 µM | [12] 0.32 µM

CCCCCCCCCCCCCCO
inactive: [1] | [2] | [3] | [4] | [5] | [8] | [9] | [10]

Nc1ccn([C@@H]2O[C@H](CO)[C@@H](O)[C@@H]2O)c(=O)n1
active: [12] 0.235 µM
inactive: [1] | [2] | [3] | [4] | [5] | [6] | [13] | [8] | [9] | [10]

CCOc1ccc2[nH]cc(C(=O)NCc3ccccc3)c(=O)c2n1
inactive: [1] | [2] | [3] | [4] | [5] | [6] | [7] | [8] | [9] | [10]

Cc1ccc(S(=O)(=O)NC(=O)NN2CCCCCC2)cc1
inactive: [1] | [2] | [3] | [4] | [5] | [6] | [8] | [9] | [15] | [10]
active: [14] 8.68 µM

NC(=O)NN=Cc1ccc([N+](=O)[O-])o1
inactive: [1] | [2] | [3] | [4] | [5] | [6] | [13] | [8] | [9] | [10] | [12]

O=C(NO)C1(NS(=O)(=O)c2ccc(Oc3ccc(F)cc3)cc2)CCOCC1
inactive: [1] | [2] | [3] | [4] | [5] | [6] | [13] | [8] | [9] | [15] | [10]
active: [14] 18.1 µM

OCCNCCO
inactive: [1] | [2] | [3] | [4] | [5] | [6] | [7] | [8] | [9] | [10] | [12]

CCCCCCCCCCCCCCCCOS(=O)(=O)O
inactive: [1] | [2] | [3] | [4] | [5] | [6] | [8] | [9] | [14] | [10]
active: [15] 26.7 µM | [11] 7.7 µM

COS(C)(=O)=O
inactive: [1] | [2] | [3] | [4] | [5] | [6] | [8] | [9] | [15] | [10]
active: [14] 49.7 µM | [12] 71.4 µM

CC(=O)c1ccccc1
inactive: [1] | [2] | [3] | [4] | [5] | [6] | [13] | [8] | [9] | [10]

OC[C@H]1O[C@@H]2O[C@H]3[C@H](O)[C@@H](O)[C@@H](O[C@H]4[C@H](O)[C@@H](O)[C@@H](O[C@H]5[C@H](O)[C@@H](O)[C@@H](O[C@H]6[C@H](O)[C@@H](O)[C@@H](O[C@H]7[C@H](O)[C@@H](O)[C@@H](O[C@H]1[C@H](O)[C@H]2O)O[C@@H]7CO)O[C@@H]6CO)O[C@@H]5CO)O[C@@H]4CO)O[C@@H]3CO
inactive: [1] | [2] | [3] | [4] | [5] | [6] | [7] | [8] | [10]

CCCc1ccccc1
inactive: [1] | [2] | [3] | [4] | [5] | [6] | [7] | [13] | [9] | [10] | [11]

C=CCc1cc(S(=O)(=O)c2ccc(O)c(CC=C)c2)ccc1O
inactive: [1] | [2] | [3] | [4] | [5] | [6] | [8] | [10]
active: [14] 14.6 µM | [15] 79.5 µM | [11] 60 µM

c1ccc(C(O[C@@H]2CCCN(CCc3ccc4c(c3)OCO4)C2)c2ccccc2)cc1
inactive: [3] | [7] | [13] | [9]
active: [1] 36 µM | [2] 42 µM | [4] 33.4 µM | [5] 37.2 µM | [6] 42.4 µM | [8] 38.2 µM | [10] 53.6 µM | [11] 2.1 µM

CCc1ccc(O)c(C(C)(C)C)c1
inactive: [1] | [2] | [3] | [4] | [5] | [6] | [8] | [9] | [10]
active: [14] 13 µM | [15] 12.6 µM | [11] 25.1 µM

O=C(O)[C@H](O)[C@@H](O)C(=O)O
inactive: [1] | [2] | [3] | [4] | [5] | [6] | [7] | [8] | [9] | [10]

CC(C)C(=O)Nc1ccc([N+](=O)[O-])c(C(F)(F)F)c1
inactive: [1] | [2] | [3] | [4] | [5] | [6] | [8] | [9] | [10]
active: [11] 14.2 µM | [12] 77.1 µM

CCCCN1C(=O)[C@@H]([C@H](O)C2CCCCC2)NC(=O)C12CCN(Cc1ccc(Oc3ccc(C(=O)O)cc3)cc1)CC2
inactive: [1] | [2] | [3] | [4] | [5] | [6] | [8] | [9] | [10] | [12]

O=S1(=O)CCCO1
inactive: [1] | [2] | [3] | [4] | [5] | [6] | [8] | [14] | [10] | [12]

NC(=O)N1c2ccccc2C=Cc2ccccc21
inactive: [1] | [2] | [3] | [4] | [5] | [6] | [8] | [9] | [10] | [12]

CCCCCCOC(=O)CC(CC(=O)OCCCCCC)(OC(=O)CCC)C(=O)OCCCCCC
inactive: [1] | [2] | [3] | [4] | [5] | [6] | [8] | [10]

Cc1nc(-c2ccccn2)ncc1C(=O)Nn1cc(C)c2cc(F)ccc21
inactive: [1] | [2] | [3] | [4] | [5] | [6] | [13] | [9] | [10] | [12]

CC(C)CCCCCCOC(=O)C1CCCCC1C(=O)OCCCCCCC(C)C (stereo not drawn)
inactive: [1] | [2] | [3] | [4] | [5] | [6] | [13] | [8] | [9] | [10]

OCc1ccccc1
inactive: [1] | [2] | [3] | [4] | [5] | [6] | [8] | [9] | [10] | [11]

OCC(CO)(CO)CO
inactive: [1] | [2] | [3] | [4] | [5] | [6] | [8] | [9] | [10] | [11]

c1ccc2ncccc2c1
inactive: [1] | [2] | [3] | [4] | [5] | [6] | [7] | [13] | [8] | [9] | [10]
